Source: PubChem BioAssay (National Center for Advancing Translational Sciences (NCATS))
Hits are enriched below; roughly 19% of the tested compounds scored in any of these assays.
Pf growth 96h – P. falciparum growth inhibition at 96 hours. P. falciparum luciferase reporter growth, 96 h. Potency, µM (series often up to 28.7 µM), usual class: inhibitors. 320,000 tested, 6.9% active. AID 504834
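Readout is luminescence from an integrated firefly luciferase in P. falciparum. Red cells, 2% hematocrit and 0.05% parasitemia final, were cultured with compound through two parasite generations (96 hours) at 37 C, 5% CO2.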
MARV entry inh – blocks Marburg virus binding to or entry into cells. Marburg virus pseudotyped entry inhibition, cell reporter. 300,000 tested, 1.8% active. Potency, µM (top dose mostly 37.8 µM), most hits filed as inhibitors; calls by dose curve; tested in HEK293 cells
Lassa entry inh – blocks Lassa virus binding to or entry into cells | Lassa virus pseudotype entry inhibition, cell reporter | Potency, µM (top dose mostly 37.9 µM), most hits filed as inhibitors | 300,000 tested, 1.2% active; calls by dose curve; tested in HEK293 cells; note: nearly all actives have a fitted effect of over 50% in size
Cycloheximide cs – counter-screen for Shiga toxin inhibitors: cycloheximide protein synthesis inhibition | cell reporter, cycloheximide protein synthesis inhibition counterscreen | max response, % | 300,000 tested, 12% active | AID 2314; in the data active = max response mostly above about 13%, no sharp cut-off; inactive = mostly below about 14%; note: read at 38.3 µM for the half of the compounds with a filed dose
Shiga inhibitor – blocks Shiga toxin action in Vero cells. 290,000 tested, 9.2% active. inhibition, % at 38.7 µM. AID 2315. Vero cells, Shiga toxin protein synthesis inhibition reporter; in the data active = inhibition mostly above about 28%, no sharp cut-off; inactive = mostly below about 43%
Pf growth 48h – inhibits P. falciparum growth in the first generation, 48 h; AID 504832; P. falciparum luciferase growth in erythrocytes, 48 h; Potency, µM (series often up to 28.7 µM), usual class: inhibitors; 310,000 tested, 5.9% active
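Luciferase-expressing P. falciparum in infected erythrocytes (2% hematocrit, 0.1% parasitemia final) in RPMI 1640/0.5% Albumax were exposed to compound for 48 hours at 37 C, 5% CO2; growth read as luminescence.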
Each line names hits and unclear results; the compound was inactive in the other large screens. Unless noted, calls come from the whole dose curve; as a rule, active = well fitted inhibition curve with a large enough effect; inconclusive = small, poorly fitted or top-dose-only effect, or another doubt; inactive = no such curve, though single readings can be large or run the other way.

CC(C)CCOP(=O)(c1ccc(N(C)C)cc1)C(O)c1ccc(N(C)C)cc1 (stereo unspecified)	Pf growth 96h inconclusive, Pf growth 48h inconclusive (no result: Lassa entry inh)
Cc1nnc(SCC(=O)c2cc(C)n(-c3c(C)n(C)n(-c4ccccc4)c3=O)c2C)s1	none
CCCN1CCC(=O)N([C@H](CN=[N+]=[N-])CC(C)C)CC1	Pf growth 96h 4.65µM, Pf growth 48h inconclusive (no result: MARV entry inh, Lassa entry inh)
C=CC(=O)NC(C)(C)CCN1CCOCC1	Pf growth 48h 0.93µM
O=C(CCc1ccccc1)NC1CCSC1=O (stereo unspecified)	Lassa entry inh inconclusive (no result: Pf growth 96h)
C=C(C(=O)c1ccccc1)C(CC(=O)c1ccccc1)c1ccccc1 (stereo unspecified)	MARV entry inh inconclusive, Lassa entry inh 10µM, Pf growth 48h inconclusive
CCCOc1cccc(C(=O)N/N=C/c2coc3ccccc3c2=O)c1	Pf growth 96h 13.1µM (no result: MARV entry inh, Lassa entry inh)
O=C(NCc1ccccc1)C1(C(F)(F)F)CC(CCCO)CCCO1 (stereo unspecified)	none (no result: Pf growth 96h, MARV entry inh, Lassa entry inh, Pf growth 48h)
CC(C)CCOP(=O)(c1ccc(N(C)C)cc1)C(O)c1ccc(Cl)cc1Cl (stereo unspecified)	Pf growth 96h 9.3µM, MARV entry inh inconclusive, Lassa entry inh inconclusive, Pf growth 48h 9.3µM
Cc1c(C)n(CCCN(C)C)c2ncnc(NC3CCCCC3)c12	MARV entry inh 10µM, Lassa entry inh inconclusive
COc1ccc(C2CC(c3ccccc3)=NN2C(=O)COC(=O)C2CC2)cc1 (stereo unspecified)	none
CCCCNC(=S)NNc1c(Cl)cc(Cl)cc1Cl	Pf growth 96h 8.28µM, MARV entry inh inconclusive, Lassa entry inh inconclusive
COc1ccccc1Nc1ncnc2c1c(C)c(C)n2CCCN(C)C	none (no result: MARV entry inh, Lassa entry inh)
O=C(Nc1c[nH]c2c(Cl)cccc2c1=O)N1CCN(c2ccccn2)CC1	Pf growth 96h inconclusive, Cycloheximide cs 15.6 (no result: MARV entry inh, Lassa entry inh)
COc1ccc(Nc2nc(N)nc(CN3CCC(Cc4ccccc4)CC3)n2)cc1	MARV entry inh inconclusive, Pf growth 48h 5.86µM
O=C(CC1C(=O)NCCN1Cc1ccc(-c2ccccc2)cc1)NCC1CC1 (stereo unspecified)	MARV entry inh inconclusive, Lassa entry inh inconclusive
COC(=O)C1=C(c2ccc(-c3ccccc3)c(F)c2)C[C@@H]2CC[C@H]1N2C(=O)N1CCc2cc(OC)c(OC)cc2C1	Pf growth 96h inconclusive, Pf growth 48h 5.9µM (no result: MARV entry inh, Lassa entry inh, Cycloheximide cs, Shiga inhibitor)
CC(/C=N/NC(=O)c1ccc(Br)cc1)=C\c1ccccc1	Pf growth 96h inconclusive, MARV entry inh inconclusive (no result: Pf growth 48h)
CCCN1CCN(C(=O)CN2C(=O)COc3ccc(S(=O)(=O)N(CC)CC)cc32)CC1	Pf growth 96h 2.9µM
O=c1[nH]c(C2CCCN(S(=O)(=O)c3ccccc3)C2)nc2c1nnn2Cc1ccccc1F (stereo unspecified)	Pf growth 48h 10µM
COc1cccc(OC)c1C(=O)NC(=S)Nc1ccc(S(=O)(=O)Nc2nccs2)cc1	Pf growth 48h 13µM
CCOC(=O)N1CCC(NC(=O)c2ccc(OC)c(CN3CC(=O)N4CCCC4C3=O)c2)CC1 (stereo unspecified)	Pf growth 48h inconclusive
O=C(N/N=C/C(Cl)=C\c1ccccc1)c1cnccn1	Pf growth 96h inconclusive, Cycloheximide cs 53, Shiga inhibitor 132 (no result: Pf growth 48h)
CCc1cc(C(=O)c2ccc(C)cc2)c(NC(=O)CCl)s1	Pf growth 96h inconclusive, MARV entry inh inconclusive, Lassa entry inh inconclusive, Cycloheximide cs 49, Shiga inhibitor 73, Pf growth 48h inconclusive
O=S(=O)(NCCc1csc(-c2cccnc2)n1)c1cc(F)ccc1F	Pf growth 96h inconclusive
Nn1c(C2COc3ccccc3O2)n[nH]c1=S (stereo unspecified)	Pf growth 96h inconclusive, Pf growth 48h inconclusive (no result: MARV entry inh, Lassa entry inh)
CC(C)c1nnc(NC(=O)c2ccc3c(c2)OCO3)s1	Cycloheximide cs 40, Shiga inhibitor 125 (no result: MARV entry inh, Lassa entry inh)
Cc1ccn2c(Nc3ccc4c(c3)OCO4)c(-c3ccc(O)cc3)nc2c1	Pf growth 96h 11.7µM, Pf growth 48h inconclusive
O=C(Nc1ccc(-n2nncc2-c2ccco2)cc1)c1cccc(F)c1	Pf growth 96h inconclusive, MARV entry inh inconclusive
CC1CC(Nc2ccccc2)c2ccccc2N1C(=O)c1cccnc1 (stereo unspecified)	MARV entry inh inconclusive, Pf growth 48h inconclusive
C[C@@H]1C=C(C(=O)N2CCN(Cc3ccccc3)CC2)O[C@H](OCc2ccc(CO)cc2)C1	none (no result: MARV entry inh, Lassa entry inh)
O=C1CCC(=O)N1CCSC(=S)N1CCOCC1	Shiga inhibitor 41
COc1ccc(C(=O)NC(=S)SCC(=O)O)cc1	Cycloheximide cs 14.9, Shiga inhibitor 26.5
O=c1oc2ccccc2n1CSC1=NCCS1	Lassa entry inh inconclusive, Cycloheximide cs 19.4, Pf growth 48h inconclusive
CCOc1ccc(CNCc2c(C(=O)O)c(C)n(Cc3ccc(C)cc3)c2C)cc1	none (no result: Pf growth 96h, Cycloheximide cs, Shiga inhibitor, Pf growth 48h)
Cc1c(C)n(Cc2ccccc2)c2ncnc(NCCN(C)C)c12	Pf growth 48h inconclusive (no result: MARV entry inh, Lassa entry inh)
CCOC(=O)N1CCN(Cc2nc(N)nc(Nc3ccc(Cl)cc3)n2)CC1	Pf growth 96h inconclusive, MARV entry inh inconclusive, Cycloheximide cs 14.0
CC(C)c1nn2c(=O)cc(COC(=O)c3ccco3)nc2s1	none (no result: Pf growth 96h, MARV entry inh, Cycloheximide cs, Shiga inhibitor, Pf growth 48h)
Cc1ccc(-n2c(C)c(C)c3c(NCCO)ncnc32)cc1	MARV entry inh inconclusive, Cycloheximide cs 39.7, Shiga inhibitor 61.0
CC(C)C[C@@H](CSc1ccccc1)N1CCN(CCc2ccccc2)CCC1=O	Pf growth 96h inconclusive, Cycloheximide cs 18.1, Shiga inhibitor 29.7, Pf growth 48h inconclusive (no result: MARV entry inh, Lassa entry inh)
Cc1ccc(NC(=O)c2ccc(-c3nn(C)c(=O)c4ccccc34)cc2)cc1	Pf growth 96h 10µM (no result: Pf growth 48h)
COc1cc(OC)c(C(=O)N/N=C/c2ccoc2)cc1OC	none
O=C(NCc1ccc2c(c1)OCO2)C1CCCN1S(=O)(=O)c1ccc(F)cc1 (stereo unspecified)	Pf growth 48h 2.3µM
Cc1ccc(SC[C@H](Cc2ccccc2)N2CCN(CC(C)C)CCC2=O)cc1	Pf growth 96h inconclusive, Pf growth 48h inconclusive (no result: MARV entry inh, Lassa entry inh)
Cc1ccc(-c2cc(C(=O)Nc3cc(C)ccc3O)no2)cc1	MARV entry inh inconclusive, Lassa entry inh inconclusive
CC1(OC(=O)C2CCCC2)C(=O)C=C2C=C(c3ccsc3)N(C3CCCCC3)C=C2C1=O (stereo unspecified)	Pf growth 96h inconclusive, Pf growth 48h 12µM (no result: Lassa entry inh)
Cc1ccc(S(=O)(=O)NCCC(=O)Nc2cccc(S(=O)(=O)N3CCCC3)c2)cc1C	MARV entry inh inconclusive (no result: Pf growth 96h, Cycloheximide cs, Shiga inhibitor, Pf growth 48h)
